Rows were chosen to be rich in hits. Some 4.3% of all compounds tested hit in one or more screens of this group.
HGIII-sPLA2 inh: human group III sPLA2 inhibitors, primary screen, biochemical, QFRET, BODIPY PC-A2 liposome substrate | Group 3 secretory phospholipase A2 (Homo sapiens), Q9NZ20 | AID 743126, 2013 | QFRET BODIPY PC-A2 liposome hydrolysis, fluorescence | inhibition, % at 12.2 µM | 370,000 compounds, 0.56% hits;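 active means inhibition above mean plus 3 SD of compounds lying within the high and low control bounds, cut at about 19% in these data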;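 further: 0% = median of test compound wells and 100% = no enzyme DMSO wells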
FAS TE block: FAS thioesterase domain inhibitors, primary screen, biochemical, fluorescence intensity, uHTS. recombinant FAS-TE, OMFH fluorogenic substrate, fluorescence endpoint. inhibition, % at 15 µM. 360,000 compounds, 0.67% hits. AID 602261, 2012;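 active means compounds whose normalised, plate-corrected inhibition of enzyme fluorescence in the single-dose primary screen is 50% or more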;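 further: 0% = DMSO with enzyme and 100% = substrate without enzyme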
Target sequence (P49327 whole entry, looked up, the tested form may be a part): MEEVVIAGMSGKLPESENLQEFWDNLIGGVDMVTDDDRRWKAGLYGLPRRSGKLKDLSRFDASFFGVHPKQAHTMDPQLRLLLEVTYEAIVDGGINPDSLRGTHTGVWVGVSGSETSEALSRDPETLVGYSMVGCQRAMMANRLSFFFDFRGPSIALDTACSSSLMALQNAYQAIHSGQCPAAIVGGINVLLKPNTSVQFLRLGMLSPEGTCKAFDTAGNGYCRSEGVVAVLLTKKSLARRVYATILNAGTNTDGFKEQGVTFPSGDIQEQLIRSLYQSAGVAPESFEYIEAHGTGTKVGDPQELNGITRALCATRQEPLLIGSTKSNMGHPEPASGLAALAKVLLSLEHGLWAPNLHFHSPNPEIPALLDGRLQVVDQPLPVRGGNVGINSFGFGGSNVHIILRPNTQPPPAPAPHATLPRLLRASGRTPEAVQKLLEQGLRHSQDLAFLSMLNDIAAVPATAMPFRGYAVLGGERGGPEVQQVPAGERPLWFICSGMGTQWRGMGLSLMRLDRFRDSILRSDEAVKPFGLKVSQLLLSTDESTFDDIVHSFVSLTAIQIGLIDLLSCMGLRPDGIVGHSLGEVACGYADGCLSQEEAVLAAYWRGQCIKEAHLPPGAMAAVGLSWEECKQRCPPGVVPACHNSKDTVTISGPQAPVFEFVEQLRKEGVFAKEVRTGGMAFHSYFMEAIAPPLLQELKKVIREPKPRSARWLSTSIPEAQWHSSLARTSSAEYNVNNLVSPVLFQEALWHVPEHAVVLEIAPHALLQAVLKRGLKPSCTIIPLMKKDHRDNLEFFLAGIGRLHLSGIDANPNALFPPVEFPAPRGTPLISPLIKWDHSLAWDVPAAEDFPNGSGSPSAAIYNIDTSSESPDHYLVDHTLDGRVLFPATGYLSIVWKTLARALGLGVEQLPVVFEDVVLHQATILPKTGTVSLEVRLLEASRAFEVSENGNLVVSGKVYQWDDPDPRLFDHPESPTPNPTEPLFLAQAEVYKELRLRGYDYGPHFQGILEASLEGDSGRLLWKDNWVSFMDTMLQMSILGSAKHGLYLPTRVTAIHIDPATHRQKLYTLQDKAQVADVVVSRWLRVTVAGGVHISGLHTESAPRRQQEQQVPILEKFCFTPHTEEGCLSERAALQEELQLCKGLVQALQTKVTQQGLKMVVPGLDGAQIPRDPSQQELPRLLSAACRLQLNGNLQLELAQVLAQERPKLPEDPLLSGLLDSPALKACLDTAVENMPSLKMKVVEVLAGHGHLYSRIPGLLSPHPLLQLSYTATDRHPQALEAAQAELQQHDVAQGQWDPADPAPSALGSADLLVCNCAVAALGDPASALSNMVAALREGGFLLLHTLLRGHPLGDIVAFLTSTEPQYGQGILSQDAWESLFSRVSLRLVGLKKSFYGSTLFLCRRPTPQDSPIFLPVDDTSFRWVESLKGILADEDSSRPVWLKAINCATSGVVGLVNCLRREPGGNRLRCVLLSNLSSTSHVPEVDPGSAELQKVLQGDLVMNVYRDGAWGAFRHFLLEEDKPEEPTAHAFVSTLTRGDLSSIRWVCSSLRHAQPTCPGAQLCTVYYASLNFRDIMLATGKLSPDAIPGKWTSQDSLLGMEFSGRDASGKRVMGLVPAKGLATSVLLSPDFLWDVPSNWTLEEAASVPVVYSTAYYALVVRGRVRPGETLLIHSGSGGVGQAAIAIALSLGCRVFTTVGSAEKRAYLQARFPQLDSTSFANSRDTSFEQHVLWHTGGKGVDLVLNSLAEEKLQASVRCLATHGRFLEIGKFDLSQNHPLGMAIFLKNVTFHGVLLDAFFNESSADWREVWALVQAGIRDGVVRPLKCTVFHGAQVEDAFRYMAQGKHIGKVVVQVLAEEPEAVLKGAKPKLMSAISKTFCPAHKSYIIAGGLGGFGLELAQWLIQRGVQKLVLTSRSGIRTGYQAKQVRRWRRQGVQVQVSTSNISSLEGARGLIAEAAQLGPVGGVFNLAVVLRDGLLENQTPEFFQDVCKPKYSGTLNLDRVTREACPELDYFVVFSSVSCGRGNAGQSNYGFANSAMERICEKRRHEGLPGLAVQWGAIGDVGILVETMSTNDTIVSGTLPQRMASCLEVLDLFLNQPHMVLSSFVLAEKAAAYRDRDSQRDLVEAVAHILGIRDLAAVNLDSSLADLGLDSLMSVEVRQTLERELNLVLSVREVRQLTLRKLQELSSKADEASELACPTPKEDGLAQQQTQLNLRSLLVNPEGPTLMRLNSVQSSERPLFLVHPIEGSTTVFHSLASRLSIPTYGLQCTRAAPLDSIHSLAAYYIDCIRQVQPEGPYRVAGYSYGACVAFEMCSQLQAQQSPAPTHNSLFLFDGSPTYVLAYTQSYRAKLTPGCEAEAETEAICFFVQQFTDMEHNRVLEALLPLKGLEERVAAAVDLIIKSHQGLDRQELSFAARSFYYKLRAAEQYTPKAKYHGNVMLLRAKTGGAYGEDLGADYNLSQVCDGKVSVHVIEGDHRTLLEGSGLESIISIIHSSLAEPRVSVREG
ADAM17 inh: ADAM17 inhibitors, primary screen, biochemical, QFRET; recombinant ADAM17, EDANS/DABCYL FRET peptide cleavage; Disintegrin and metalloproteinase domain-containing protein 17 (Homo sapiens), P78536; AID 720648, 2013; inhibition, % at 6.95 µM; 370,000 compounds, 0.83% hits;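 active means inhibition above the mean of compounds lying between control limits plus 3 SD, set per campaign, cut at about 8.5% in these data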;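 further: 0% = DMSO-only wells as the low control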
ADAM10 inh: human ADAM10 inhibitors, primary screen, biochemical, QFRET, HTS. Disintegrin and metalloproteinase domain-containing protein 10 (Homo sapiens), O14672. recombinant ADAM10, EDANS/DABCYL FRET peptide cleavage, 3 h. inhibition, % at 7 µM. 370,000 compounds, 0.62% hits. AID 720582, 2013;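 active means inhibition above a per-campaign cutoff equal to the mean of compounds falling between control-based bounds plus 3 SD, cut at about 20% in these data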;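 further: 0% = DMSO wells while the 100% control is not disclosed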
GRIN3A LBD mod: binders of NR3A ligand-binding domain, primary screen, biophysical, differential scanning fluorimetry, uHTS; Glutamate receptor ionotropic, NMDA 3A (GRIN3A) ligand-binding domain; NR3A LBD differential scanning fluorimetry, Tm shift; 0% = protein alone, 100% = glycine-bound protein; 340,000 compounds, 2.5% hits; Tm shift relative to glycine control, % at 25 µM;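 active means melting temperature shift of at least 10% of the positive control shift, at one fixed dose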
* marks the source's active call; other numbers are inactive results; i = inactive; . = not tested or not shown.

SMILES | HGIII-sPLA2 inh | FAS TE block | ADAM17 inh | ADAM10 inh | GRIN3A LBD mod
Cc1ccc(N2C(=O)C3N=NN(CC(=O)N4N=C(c5ccccc5)CC4c4ccccc4)C3C2=O)cc1 (configuration not stated) | -3 | 27 | 1 | 12 | 2
COc1cccc(/C=N\N2CCN(c3ccc(C)cc3)CC2)c1O | 2 | . | 0 | 4 | .
O=C(COc1c(F)c(F)c(C(F)(F)F)c(F)c1F)Nc1ccc(N2CCOCC2)c(Cl)c1 | -7 | 21 | 4 | 7 | 11*
O=C(Nc1cccc(Cl)c1)c1nc[nH]c1C(=O)NCc1ccccc1 | -2 | -6 | -2 | 2 | 17*
Cc1nn(CCC#N)c(NC(=O)c2ccc(Cl)cc2Cl)c1P(=O)(Nc1ccc([N+](=O)[O-])cc1)N1CCOCC1 (configuration not stated) | -7 | 52* | -3 | 1 | 5
CC(C)[C@H](N)C(=O)N1CCC[C@@H]1C(=O)N1CCC2CCN(S(=O)(=O)c3ccccc3)CC21 (some centres not stated) | 5 | . | -3 | 3 | .
CCOc1ccc(Br)cc1C(=O)N/N=C/c1c[nH]c2ccccc12 | -11 | 2 | -11 | -31 | 10*
COc1ccc(N2CCN(c3oc(COc4ccccc4)nc3C#N)CC2)cc1 | -10 | 35 | 3 | 9 | 3
O=S(=O)(c1ccc2nc(-c3ccccc3)[nH]c2c1)N1CCN(c2cccc(Cl)c2)CC1 | -8 | -5 | 2 | 2 | 17*
O=C(OC12CCCN(C1)/C(=C/c1cccc(Cl)c1)C2)c1ccc(Cl)cc1 (configuration not stated) | -4 | . | 3 | 4 | .
COC(=O)[C@H]1C[C@@]2(n3ccc4ccccc43)c3ccccc3N[C@H]2N1 | 7 | . | -6 | -8 | .
Cc1ccsc1/C=N/NC(=O)c1nnn(-c2nonc2N)c1C | 2 | -1 | 0 | 4 | 5
COc1ccc(NC(=O)c2ccc(C)cc2Cl)c([N+](=O)[O-])c1 | 0 | 2 | -5 | -5 | 11*
CCOc1ccc2nc(N/C(N)=N/C(=S)Nc3ccc(C)c(C)c3)nc(C)c2c1 | -8 | 50 | -29 | -140 | 20*
O=C(Nc1ccc(Cl)cc1)N1CCN(c2ccc3nnc(-c4ccc(F)cc4)n3n2)CC1 | -29 | 27 | 0 | 4 | 27*
O=C(CCNC(=O)c1ccc(Cl)cc1)Nc1cccc(S(=O)(=O)N2CCCCCC2)c1 | -37 | 15 | 3 | 7 | 29*
CCOc1ccc(-n2c(SCC(=O)Nc3ccc4cn[nH]c4c3)nnc2-c2ccc(C(C)(C)C)cc2)cc1 | -2 | . | 2 | 1 | .
Cc1cc([N+](=O)[O-])ccc1-c1ccc(/C=N/NC(=O)c2ccc(Br)o2)o1 | 2 | -16 | -2 | -6 | 27*
COC(=O)C1=C(C)N(Cc2ccc(C(F)(F)F)cc2)C(=NCc2ccc(C(F)(F)F)cc2)NC1c1ccccc1 (configuration not stated) | -10 | . | 0 | 2 | .
COc1cc(C(=O)NC(=S)Nc2ccc(NC(=O)c3ccco3)cc2)cc(OC)c1OC | -1 | -6 | 2 | 2 | 22*
C[C@H]1CN([C@@H](C)CO)C(=O)CCCn2cc(nn2)CO[C@@H]1CN(C)C(=O)c1ccc2ccn(C)c2c1 | 6 | . | -4 | -13 | .
O=C(Nc1ccc(OC(F)(F)F)cc1)Oc1ccccc1N1CCOCC1 | 2 | 7 | 1 | 4 | 3
CCOC(=O)C1C[C@@H](O)C=CC1=O (some centres not stated) | 5 | . | -4 | 0 | .
CC/C(=N\Nc1ccnc2cc(Cl)ccc12)c1ccc(O)cc1 | 0 | 4 | -12 | -12 | 7
c1ccc(Cn2ccnc2SCc2nnc(-c3ccccc3)o2)cc1 | -6 | -3 | 4 | 15 | 11*
SMILES | HGIII-sPLA2 inh | FAS TE block | ADAM17 inh | ADAM10 inh | GRIN3A LBD mod
CCC(C)CNC(=O)CSc1nnc(-c2cccnc2)n1C1CCCCC1 (configuration not stated) | 2 | . | -1 | -4 | .
O=C(O)c1cccc(S(=O)(=O)Nc2ccccc2-c2ccccc2)c1 | -6 | -3 | -3 | 3 | -2
O=C1N=c2ccccc2=C1c1sc(=S)n(CC2CCCO2)c1O (configuration not stated) | 12 | -2 | -6 | -1 | 15*
NC(N)=NS(=O)(=O)c1ccc(N/C=C/C(=O)c2ccc(Cl)c(Cl)c2)cc1 | -3 | 13 | -11 | -4 | 13*
COC(=O)CC[C@H](/C=C/C(=O)OC(C)(C)C)Sc1ccc(C(C)(C)C)cc1 | 7 | . | 2 | 2 | .
C=CCn1c(=NC(=O)c2ccc(S(=O)(=O)N3CCCc4ccccc43)cc2)sc2cc(S(N)(=O)=O)ccc21 | -7 | 13 | -1 | -10 | 13*
COc1ccc(/C(N)=N/OC(=O)c2c(-c3ccccc3Cl)noc2C)cc1OC | 3 | 4 | -3 | -4 | 18*
CCOC(=O)c1ccc(NC(=O)c2nc[nH]c2C(=O)N[C@@H](CC(C)C)C(=O)OC(C)(C)C)cc1 | 2 | 9 | 4 | 3 | -8
Cc1ccc(NC(=O)CSc2nnc(NC(=O)c3ccco3)s2)cc1 | -1 | -4 | -3 | -10 | 13*
C[C@@H]1C(c2ccc(F)cc2)=NN(c2ccccc2)[C@H]1C(=O)N1CCOC1=O | 8 | 12 | -12 | -46 | -5
Cc1ccsc1C(=O)Nc1ccc(OCc2ccccc2)cc1 | 2 | 10 | 1 | 7 | 18*
Cc1ccc(-n2nnnc2SCC(=O)Nc2ccccc2N2CCCCC2)cc1C | -6 | 26 | 3 | 4 | 1
COc1ccc(N2C(=O)C3C4C=CC(c5ccccc5)(C3C2=O)C2C(=O)N(c3ccc(OC)cc3)C(=O)C42)cc1 (configuration not stated) | -25 | -2 | -1 | 4 | 12*
Cc1nc(N/N=C/c2ccc(O)cc2)c2cnn(-c3ccccc3)c2n1 | -39 | 10 | -12 | -30 | 12*
COC(=O)[C@]1(C)N[C@H](CN(C)C(=O)Nc2ccccc2)[C@@H]2C(=O)N(C)C(=O)[C@@H]21 | 4 | -15 | -3 | -2 | 13*
Cc1ccc2nc(-c3ccc(NC(=O)CSc4nnc(-c5cc(C)[nH]n5)n4N)cc3)sc2c1 | -20 | . | -75 | -297 | .
O=C(Oc1ccc(C(=S)N2CCCCC2)cc1)c1ccccc1F | 4 | 4 | -1 | 8 | 39*
O=c1c2ccccc2n(Cc2ccccc2)n1[C@@H](Cc1ccccc1)Cn1cc(-c2ccc(-c3ccccc3)cc2)nn1 | 4 | . | -2 | -12 | .
COc1ccc(-c2ccnc(SCC(=O)c3ccc(Br)cc3)n2)cc1 | -7 | 20 | -2 | -6 | 26*
COc1cccc(C(=O)COc2ccc(NC(=O)c3ccccc3)cc2)c1 | -18 | 13 | -4 | 7 | 11*
O=C(CC(CC(=O)c1ccccc1)c1ccccc1)c1ccccc1 | -5 | 21 | 2 | 2 | -1
S=C(c1ccccc1)N1CCCc2ccccc21 | 12 | 5 | -1 | -6 | 11*
